Measured values from PubChem BioAssay AID1159580 (chemical genetic matrix, 2015).
Screen size: about 5,500 compounds; about 2,000 (36%) were called active. Roughly 18% stayed inconclusive and do not appear here. No stated cut-off is given here; in the data, active means normalized growth mostly below about 0.91 (no sharp cut-off); inconclusive means no clear call, values can overlap the other calls; inactive means mostly above about 0.92. The list shows a part of the results.

Assay: chemical genetic growth profiling, strain panel (AID 1159580);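 further: tested at 20 µM; growth read once vehicle control cultures reached saturation at 30 °C; 1 = growth at the plate median or of vehicle wells; lower values mean less growth of the strain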
Details: growth OD

Measured: normalized growth

CC(NCCc1ccc(O)cc1)C(O)c1ccc(O)cc1 (centres undefined)
inactive: S. cerevisiae deletion strains, locus YJR043C, strain POL32, hits give low values 0.992 | S. cerevisiae deletion strains, locus YJR066W, strain TOR1, hits give low values 0.948 | S. cerevisiae deletion strains, locus YKL009W, strain mrt4, hits give low values 0.977 | S. cerevisiae deletion strains, locus YKL068W, hits give low values 0.985 | S. cerevisiae deletion strains, locus YKL085W, strain MDH1 (second series), hits give low values 0.984 | S. cerevisiae deletion strains, locus YKL085W, strain MDH1, hits give low values 0.984 | S. cerevisiae deletion strains, locus YKL160W, strain elf1, hits give low values 0.966 | S. cerevisiae deletion strains, locus YKL190W, strain CNB1, hits give low values 0.998 | S. cerevisiae deletion strains, locus YKR001C, strain vps1, hits give low values 0.987 | S. cerevisiae deletion strains, locus YKR026C, strain gcn3, hits give low values 0.985 | S. cerevisiae deletion strains, locus YKR091W, strain srl3, hits give low values 0.985 | S. cerevisiae deletion strains, locus YLL001W, strain dnm1, hits give low values 0.981 | S. cerevisiae deletion strains, locus YLL026W, hits give low values 0.999 | S. cerevisiae deletion strains, locus YLL041C, strain sdh2, hits give low values 0.983 | S. cerevisiae deletion strains, locus YLR027C, strain aat2, hits give low values 0.983 | S. cerevisiae deletion strains, locus YLR039C, strain RIC1, hits give low values 1.02 | S. cerevisiae deletion strains, locus YLR058C, strain SHM2, hits give low values 0.988 | S. cerevisiae deletion strains, locus YLR102C, strain apc9, hits give low values 0.98 | S. cerevisiae deletion strains, locus YLR113W, strain HOG1, hits give low values 1.01 | S. cerevisiae deletion strains, locus YLR221C, strain rsa3, hits give low values 1.03 | S. cerevisiae deletion strains, locus YLR258W, strain gsy2, hits give low values 0.954 | S. cerevisiae deletion strains, locus YLR262C, strain YPT6 (second series), hits give low values 0.993 | S. cerevisiae deletion strains, locus YLR262C, strain YPT6, hits give low values 0.977 | S. cerevisiae deletion strains, locus YLR268W, strain sec22, hits give low values 0.975 | S. cerevisiae deletion strains, locus YLR320W, strain mms22, hits give low values 0.987 | S. cerevisiae deletion strains, locus YLR330W, strain CHS5, hits give low values 0.987 | S. cerevisiae deletion strains, locus YLR342W, strain FKS1 (second series), hits give low values 0.984 | S. cerevisiae deletion strains, locus YLR342W, strain FKS1, hits give low values 0.974 | S. cerevisiae deletion strains, locus YLR357W, strain rsc2, hits give low values 0.916 | S. cerevisiae deletion strains, locus YLR370C, strain arc18, hits give low values 0.95 | S. cerevisiae deletion strains, locus YLR371W, strain rom2, hits give low values 0.975 | S. cerevisiae deletion strains, locus YLR384C, strain iki3, hits give low values 0.975 | S. cerevisiae deletion strains, locus YLR418C, strain cdc73, hits give low values 0.969 | S. cerevisiae deletion strains, locus YML016C, strain PPZ1, hits give low values 0.986 | S. cerevisiae deletion strains, locus YML032C, strain rad52, hits give low values 0.976 | S. cerevisiae deletion strains, locus YML120C, strain ndi1, hits give low values 1.02 | S. cerevisiae deletion strains, locus YML124C, strain tub3, hits give low values 0.99 | S. cerevisiae deletion strains, locus YMR058W, strain fet3, hits give low values 0.988 | S. cerevisiae deletion strains, locus YMR078C, strain ctf18, hits give low values 0.986 | S. cerevisiae deletion strains, locus YMR125W, strain sto1, hits give low values 0.98 | S. cerevisiae deletion strains, locus YMR129W, hits give low values 1.01 | S. cerevisiae deletion strains, locus YMR205C, strain PFK2, hits give low values 1 | S. cerevisiae deletion strains, locus YMR223W, strain ubp8, hits give low values 0.976 | S. cerevisiae deletion strains, locus YMR231W, strain pep5, hits give low values 0.997 | S. cerevisiae deletion strains, locus YMR307W, strain GAS1, hits give low values 0.891 | S. cerevisiae deletion strains, locus YNL067W, strain RPL9B, hits give low values 1.01 | S. cerevisiae deletion strains, locus YNL071W, strain lat1, hits give low values 0.993 | S. cerevisiae deletion strains, locus YNL128W, strain TEP1, hits give low values 0.962 | S. cerevisiae deletion strains, locus YNL183C, strain NPR1, hits give low values 0.959 | S. cerevisiae deletion strains, locus YNL209W, strain ssb2, hits give low values 0.961 | S. cerevisiae deletion strains, locus YNL233W, strain BNI4, hits give low values 1 | S. cerevisiae deletion strains, locus YNL248C, strain rpa49, hits give low values 0.921 | S. cerevisiae deletion strains, locus YNL250W, strain rad50, hits give low values 0.974 | S. cerevisiae deletion strains, locus YNL271C, strain bni1, hits give low values 0.973 | S. cerevisiae deletion strains, locus YNL298W, strain CLA4, hits give low values 0.981 | S. cerevisiae deletion strains, locus YNL307C, strain MCK1, hits give low values 0.987 | S. cerevisiae deletion strains, locus YNL322C, strain KRE1 (second series), hits give low values 0.985 | S. cerevisiae deletion strains, locus YNR049C, strain mso1, hits give low values 0.977 | S. cerevisiae deletion strains, locus YNR052C, strain pop2, hits give low values 0.985 | S. cerevisiae deletion strains, locus YOL006C, strain TOP1, hits give low values 1.02 | S. cerevisiae deletion strains, locus YOL012C, strain htz1 0.994 | S. cerevisiae deletion strains, locus YOL147C, strain pex11, hits give low values 0.983 | S. cerevisiae deletion strains, locus YOR001W, strain rrp6, hits give low values 1.03 | S. cerevisiae deletion strains, locus YOR061W, strain CKA2, hits give low values 0.984 | S. cerevisiae deletion strains, locus YOR069W, strain VPS5, hits give low values 0.99 | S. cerevisiae deletion strains, locus YOR070C, strain gyp1, hits give low values 0.976 | S. cerevisiae deletion strains, locus YOR080W, strain dia2, hits give low values 0.977 | S. cerevisiae deletion strains, locus YOR083W, strain WHI5, hits give low values 0.935 | S. cerevisiae deletion strains, locus YOR106W, strain vam3, hits give low values 0.99 | S. cerevisiae deletion strains, locus YOR136W, strain idh2, hits give low values 0.993 | S. cerevisiae deletion strains, locus YOR144C, strain elg1, hits give low values 0.987 | S. cerevisiae deletion strains, locus YOR184W, strain ser1, hits give low values 0.978 | S. cerevisiae deletion strains, locus YOR231W, strain MKK1, hits give low values 1 | S. cerevisiae deletion strains, locus YOR265W, strain rbl2, hits give low values 0.985 | S. cerevisiae deletion strains, locus YOR270C, strain vph1, hits give low values 1.01 | S. cerevisiae deletion strains, locus YOR290C, strain snf2, hits give low values 0.912 | S. cerevisiae deletion strains, locus YOR316C, strain cot1, hits give low values 0.984 | S. cerevisiae deletion strains, locus YPL051W, strain arl3, hits give low values 0.978 | S. cerevisiae deletion strains, locus YPL078C, strain atp4, hits give low values 0.946 | S. cerevisiae deletion strains, locus YPL106C, strain sse1, hits give low values 0.969 | S. cerevisiae deletion strains, locus YPL240C, strain hsp82, hits give low values 0.995 | S. cerevisiae deletion strains, locus YPL241C, strain CIN2, hits give low values 0.992 | S. cerevisiae deletion strains, locus YPL256C, strain CLN2, hits give low values 1.01 | S. cerevisiae deletion strains, locus YPR119W, strain clb2, hits give low values 0.986 | S. cerevisiae deletion strains, locus YPR141C, strain kar3, hits give low values 0.969 | S. cerevisiae deletion strains, locus YPR163C, strain tif3, hits give low values 0.982 | S. cerevisiae deletion strains, locus YPR167C, strain met16, hits give low values 0.972 | S. cerevisiae deletion strains, strain wtn01, hits give low values 0.976 | S. cerevisiae strains, strain wild type, hits give low values 0.989
